Pol beta inh: qHTS Assay for Inhibitors of DNA Polymerase Beta; Pol beta primer extension/strand displacement, fluorescence kinetic; Potency, µM (doses to about 114 µM), for inactives: at the highest dose activity change, negative = inhibition, most hits filed as inhibitors; 1.3% of 340,000 active; note: potency is the fitted concentration of half-maximal effect; % is set by controls: 0 for no effect and ±100 for the full control effect
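Enzyme-only controls used 10 nM Pol beta; buffer lacking enzyme served as negative control. Compound preincubated 15 min, then 50 nM substrate added; 0 and 10 min reads at room temperature.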
WRN helicase inh: qHTS for Inhibitors of WRN Helicase | Bifunctional 3'-5' exonuclease/ATP-dependent helicase WRN (Homo sapiens), Q14191 | 0.46% of 360,000 active | AID 651768, 2012 | WRN helicase unwinding, fluorescent forked duplex, kinetic | Potency, µM (highest dose often 114 µM), without a hit: at the highest dose activity change, negative = inhibition, most hits filed as inhibitors; note: potency is the fitted concentration of half-maximal effect; % is set by controls: 0 for no effect and ±100 for the full control effect; nearly all actives have a fitted effect of over 55% in size
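WRN at 20 nM final was preincubated with compound for 15 min at room temperature; reaction started with 100 nM forked duplex oligonucleotide carrying fluorophore and quencher plus 2 mM ATP (final). Unwinding followed kinetically by red fluorescence (ex 525/em 598 nm).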
Pol eta inh-1: qHTS for Inhibitors of Polymerase Eta. DNA polymerase eta (Homo sapiens), Q9Y253. recombinant Pol eta, fluorescent DNA replication assay. Potency, µM (top dose mostly 114 µM), without a hit: at the top dose activity change, negative = inhibition, hits mostly inhibitors. 1.2% of 390,000 active; note: potency is the fitted concentration of half-maximal effect; % is set by controls: 0 for no effect and ±100 for the full control effect
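Pol eta (10 nM) was preincubated with compounds for 15 min at room temperature, after which fluorescent replication substrate (50 nM final) was added to start the reaction. Fluorescence was read kinetically at 0 and 10 min.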
PI5P4K alpha inh: qHTS for Inhibitors of phosphatidylinositol 5-phosphate 4-kinase (PI5P4K). AID 652105, 2013. max response, %. 1.2% of 330,000 active. PI5P4Kalpha enzyme, ADP-Glo luminescence, 60 min; active compounds read low; active = max response of -50% or lower; inconclusive = between -30% and -50%; inactive = -30% or higher; note: value at the top dose of about 77 µM; % is set by controls: 0 for no effect and ±100 for the full control effect
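ADP-Glo luminescence end-point read after a 60 min room-temperature kinase reaction of PI5P4Kalpha plus substrate, initiated with ATP at 5 microM final. Buffer: 0.038 M HEPES pH 7.4, EGTA, 0.1% CHAPS, 5% DMSO.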
POLI inh: qHTS for Inhibitors of Polymerase Iota; DNA polymerase iota (Homo sapiens), Q9UNA4; Pol iota fluorescent replication assay, 10 min; Potency, µM (series often up to 115 µM), for the others: at the top dose activity, negative = inhibition, most hits filed as inhibitors; 1% of 390,000 active; AID 588590, 2011; note: potency is the fitted concentration of half-maximal effect
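Fluorescent replication assay read twice, at 0 min and 10 min after adding 50 nM (final) substrate. Enzyme (10 nM) and compounds were first incubated 15 min at room temperature; enzyme-free buffer wells were negative controls.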
Pol kappa inh-1: qHTS for Inhibitors of Polymerase Kappa. purified Pol kappa, fluorescent DNA synthesis assay, 10 min. DNA polymerase kappa (Homo sapiens), Q9UBT6. 0.53% of 400,000 active. Potency, µM (doses to about 107 µM), for inactives: at the highest dose activity, negative = inhibition, hits mostly inhibitors; note: potency is the fitted concentration of half-maximal effect; % is set by controls: 0 for no effect and ±100 for the full control effect
Target sequence (Q9UBT6 whole entry, looked up): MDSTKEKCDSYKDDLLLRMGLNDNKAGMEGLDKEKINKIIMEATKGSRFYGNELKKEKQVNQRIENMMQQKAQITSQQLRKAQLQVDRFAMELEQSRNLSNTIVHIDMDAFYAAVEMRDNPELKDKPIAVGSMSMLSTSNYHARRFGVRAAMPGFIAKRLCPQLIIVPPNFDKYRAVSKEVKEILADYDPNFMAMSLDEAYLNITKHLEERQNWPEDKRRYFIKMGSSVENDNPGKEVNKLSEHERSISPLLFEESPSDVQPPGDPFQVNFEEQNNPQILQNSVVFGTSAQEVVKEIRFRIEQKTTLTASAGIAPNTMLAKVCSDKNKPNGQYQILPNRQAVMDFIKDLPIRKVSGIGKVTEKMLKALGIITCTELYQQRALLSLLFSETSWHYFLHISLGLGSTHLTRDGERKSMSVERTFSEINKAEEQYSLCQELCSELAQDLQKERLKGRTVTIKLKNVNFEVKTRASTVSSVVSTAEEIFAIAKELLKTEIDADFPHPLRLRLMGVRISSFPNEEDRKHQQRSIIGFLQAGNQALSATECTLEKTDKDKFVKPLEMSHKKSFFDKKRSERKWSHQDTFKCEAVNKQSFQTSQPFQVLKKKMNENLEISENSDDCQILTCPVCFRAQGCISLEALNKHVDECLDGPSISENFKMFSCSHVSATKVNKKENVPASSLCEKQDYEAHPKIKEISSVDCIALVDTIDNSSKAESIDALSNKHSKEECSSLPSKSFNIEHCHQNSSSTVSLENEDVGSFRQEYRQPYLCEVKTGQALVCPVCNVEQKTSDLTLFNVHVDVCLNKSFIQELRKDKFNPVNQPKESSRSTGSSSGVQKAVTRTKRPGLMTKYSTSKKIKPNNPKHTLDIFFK
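50 nM final substrate added after 15 min RT preincubation of 10 nM Pol kappa with compound; fluorescence read at 0 and 10 min.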
PGK validate: qHTS for inhibitors of Phosphogylcerate Kinase: Hit Validation Screen; Potency, µM (titrated, usually from 57.5 µM), for inactives: at the top dose activity change, negative = inhibition, actives largely listed as inhibitors; 79% of 500 active; TbPGK coupled GAPDH assay, Kinase-Glo luminescence; shares compounds with Pol kappa inh-1; note: potency is the fitted concentration of half-maximal effect; % is set by controls: 0 for no effect and ±100 for the full control effect; nearly all actives have a fitted effect of over 65% in size
Pol iota confirm: qHTS for Inhibitors of Polymerase Iota: Confirmatory Assay for Cherry-picked Compounds. AID 720496, 2013. Pol iota primer extension, TAMRA/BHQ fluorescence. shares compounds with Pol kappa inh-1. 77% of 1,500 active. Potency, µM, actives largely listed as inhibitors; note: potency is the fitted concentration of half-maximal effect
Pol kappa inh-2: qHTS for Inhibitors of Polymerase Kappa: Confirmatory Assay for Cherry-picked Compounds; 76% of 920 active; purified Pol-kappa, fluorescent strand-displacement substrate; shares compounds with Pol eta inh-1; Potency, µM, actives largely listed as inhibitors; AID 720501, 2013; note: potency is the fitted concentration of half-maximal effect
Pol eta inh-2: qHTS for Inhibitors of Polymerase Eta: Confirmatory Assay for Cherry-picked Compounds; 64% of 2,600 active; shares compounds with Pol eta inh-1; AID 720502, 2013; Pol eta primer extension, TAMRA/BHQ fluorescence, 10 min; Potency, µM, hits mostly inhibitors; note: potency is the fitted concentration of half-maximal effect
Active calls of the source: *; ? = inconclusive; / = not tested or not shown; ! = not confirmed by another sample; [ ] = remark or other dose. A selection: hits, their analogues and other compounds. The true share with any hit is near 2.8%. Unless noted, calls come from the whole dose curve; as a rule, active = well fitted curve in the direction sought with a large enough effect; inconclusive = small, poorly fitted or top-dose-only effect, or another doubt; inactive = no such curve, though single readings can be large; an effect the other way counts as inactive or inconclusive.

SMILES	Pol beta inh	WRN helicase inh	Pol eta inh-1	PI5P4K alpha inh	POLI inh	Pol kappa inh-1	Pol iota confirm	Pol kappa inh-2	Pol eta inh-2	others
Cc1ccc(NC(=O)CSc2nnc(CNC(=O)c3ccco3)n2C)cc1C	/	15%	-20%	1	31%	-2%	/	/	/
CC1=NN(c2ccccc2)C(=O)/C1=C/c1ccc[nH]1	9%	-9%	-18%	4	-5%	-12%	/	/	/
Cc1ccc(C(=O)OCC(=O)NCc2ccco2)s1	22µM*	?	22µM*	-26	28µM*	79µM*	42*	/	67*
Cc1ccc(NC(=O)CN2C(=O)S/C(=C/c3ccc(O)c([N+](=O)[O-])c3)C2=O)cc1C	89µM*	79µM*	45µM*	-58*	20µM*	50µM*	34*	60*	?
Cc1cc(C)c(S(=O)(=O)/N=C2/C=C(Sc3ncn[nH]3)C(=O)c3ccccc32)cc1C	79µM*	22µM*	13µM*	-80*	1µM*	?	17*	/	24*
COc1ccccc1CNC(=O)C1CCCN(c2nc3ccccc3n3cccc23)C1 (stereo not given)	11%	/	-14%	/	13%	-2%	/	/	/
Cc1cc(C)c(NC(=O)Cn2c(=O)n(Cc3ccc(C(=O)NCc4ccco4)cc3)c(=O)c3sccc32)c(C)c1	1.1µM*	/	?	/	?	?	47*	/	67*
O=C(CSc1nc2ccccc2[nH]1)NCc1ccco1	5%	-7%[57.1 µM]	-2%	/	-10%	-7%	/	/	/
COc1ccccc1C(=O)NCc1ccc2c(c1)CCN2C(=O)c1ccncc1	11%	/	-2%	/	-8%	-1%[60.1 µM]	/	/	/
NS(=O)(=O)c1ccc(CCNC(=O)CCS(=O)(=O)c2ccc(Br)cc2)cc1	28µM*	?	20µM*	-14	2%	-2%	38*	/	43*
CCOc1cc(/C=N/NC(=O)c2ccc(-c3csc(Nc4ccc(C)cc4)n3)cc2)ccc1OCC(=O)O	5µM*	50µM*	18µM*	?	8.9µM*	32µM*	30*	19*	76*	PGK validate=12µM*
O=C(O)/C=C/c1ccc([N+](=O)[O-])o1	?	-25%	20µM*	-11	25µM*	?	30*	/	24*	PGK validate=4.6µM*
COc1ccc(CNC(=O)COC(=O)c2ccc(S(=O)(=O)NCc3ccco3)cc2)cc1	/	-9%	32µM*	-23	50µM*	?	?	/	67*
Cc1cc(CC(=O)O)c2oc(-c3ccoc3)cc(=O)c2c1	/	?	8.9µM*	-22	?	40µM*	34*	/	7.6*
Cc1ccc(S(=O)(=O)N2[C@@H](c3ccc(Cl)cc3)C(C(=O)O)=CC[C@H]2c2ccc(C(C)C)cc2)cc1	/	-1%	?	-5	-6%	-38%	60*	42*	85*
CC(Cc1c[nH]c2ccccc12)C(=O)NCc1ccco1 (stereo not given)	32µM*	-17%	20µM*	0	?	?	/	42*	30*
Nc1[nH]c(=S)nc2nnsc12	/	/	/	/	36%	-4%	/	/	/
Cc1ccc(C(=O)O)cc1N1C(=O)c2cccc3c([N+](=O)[O-])ccc(c23)C1=O	18µM*	?	10µM*	?	16µM*	40µM*	27*	6.7*	30*
O=C(O)C(Cc1ccccc1)N1C(=O)/C(=C/C=C/c2ccco2)SC1=S (stereo not given)	1.6µM*	10µM*	1.4µM*	-99*	1.1µM*	3.2µM*	3*	/	3.4*	PGK validate=5.8µM*
Nc1ccc(O)c2c1C(=O)c1ccccc1C2=O	2.8µM*	32µM*	8.9µM*	-97*	40µM*	28µM*	19*	3.4*	21*	PGK validate=12µM*
COc1cc(-c2ccc3oc(-c4ccsc4)cc(=O)c3c2)cc(OC)c1OC	/	-3%	-25%	0	0%	-3%	/	/	/
COc1ccc2[nH]c(O)c(N=NC(=O)c3ccc(NS(=O)(=O)c4cccs4)cc3)c2c1	/	?	3.5µM*	-88*	40µM*	79µM*	/	17*	38*
CCOc1ccc(CC(=O)Nc2c(C(=O)c3ccccc3)oc3ccc(Cl)cc23)cc1OCC	26%	/	0%	/	-6%	3%	/	/	/
O=C(CCc1n[nH]c(=O)[nH]c1=O)N/N=C/c1ccco1	10µM*	-3%[11.6 µM]	?	?	25µM*	?	?	/	76*	PGK validate=21µM*
O=C(CCN1C(=O)/C(=C/c2ccc3c(c2)OCO3)SC1=S)Nc1cccc(C(=O)O)c1	14%	-15%[11.6 µM]	?	-4	188%	-9%	/	?	/
SMILES	Pol beta inh	WRN helicase inh	Pol eta inh-1	PI5P4K alpha inh	POLI inh	Pol kappa inh-1	Pol iota confirm	Pol kappa inh-2	Pol eta inh-2	others
COc1cccc(/C=N/NC(=O)c2cc3cc([N+](=O)[O-])ccc3s2)c1O	3.5µM*	35µM*	3.5µM*	-20	14µM*	-22%	/	/	48*	PGK validate=2.9µM*
COc1ccc(/C=C/c2nc3ccccc3n2C)cc1	0%	-3%	-1%	-62*	139%	-14%	/	/	/	PGK validate=4.1µM*
CC1=NOC(=O)/C1=C\c1ccc(-c2ccccc2Br)o1	22µM*	56µM*	20µM*	?	?	?	75*	/	48*
O=C(Cn1c(=O)n(CCc2ccccc2)c(=O)c2c3c(sc21)CCCC3)Nc1ccc(F)c(F)c1	0%	/	-19%	/	12%	4%	/	/	/
O=C(O)C1=C(C(=O)O)C2C=CC1C2	/	-2%[11.6 µM]	20µM*	-9	?	?	/	24*	?	PGK validate=10µM*
CC(=O)C1=C(O)C(=O)N(CCc2c[nH]c3ccccc23)C1c1ccc(C)cc1 (stereo not given)	-6%	8%	-22%	1	17%	-4%	/	/	/
CC1O[C@@H](O[C@H]2C(Oc3cc(O)c4c(=O)cc(-c5ccc(O)cc5)oc4c3)OC(CO)C(O)C2O)C(O)C(O)C1O (stereo not given in full)	/	/	/	/	/	-8%[60.1 µM]	/	/	/
